# From PubChem BioAssay
# Values joined by “and” are separate entries in the source; they are usually repeats but may differ in a detail not shown here. Equal values may be shown once. Where a structure was tested more than once in an assay, its records may differ in their call. Active and inactive are the calls of the source.
# Key:
# [1] = system: PRMT1 (protein arginine N-methyltransferase 1); assay: small molecules binding arginine methyltransferase PRMT1 – biochemical, small-molecule microarray, 635 nm fluorescence, primary screen (AID 1088); details: higher = more signal;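 also: binding of Prmt1 protein to compounds spotted on small-molecule microarray slides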
# [2] = growth effects on S. cerevisiae YJM789 – YJM789 clinical isolate, OD600, 24 h, basal, primary screen (AID 1089); details: higher = more signal, called active from +8 up or from −8 down;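 also: growth of clinical yeast isolate S. cerevisiae YJM 789 seeded 1000 cells per well; test concentration not given here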
# [3] = S. pombe growth modifiers, basal conditions – strain 972, OD600, 24 h, no modulator, primary screen (AID 1090);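 also: basal condition with compound alone and no growth modifier present; test concentration not given here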; details: S. pombe 972 growth, higher = more signal, called active from +8 up or from −8 down
# [4] = budding yeast growth modifiers under rapamycin – strain BY4716, OD600, 96 h, primary screen (AID 1091); also: test concentration not given here; details: S. cerevisiae BY4716 + rapamycin, higher = more signal, called active from +8 up or from −8 down
# [5] = molecular target: Torsin-1A-interacting protein 2 (Homo sapiens) (UniProt Q8NFQ8); assay: small molecules binding lysate-expressed LULL1 – cell lysate, human LULL1 lysate, 635/667 nm fluorescence, primary screen (AID 1092); details: small-molecule microarray, hLULL1 lysate binding, 635 nm fluorescence; higher = more signal;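 also: probe is lysate of COS7 cells overexpressing human LULL1; score merges per-feature 667 nm fluorescence with signal-to-noise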
# [6] = optical density change of DRC41 E. coli – strain DRC41, OD650, 24 h, E. coli filamentation project, primary screen (AID 1093);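 also: MC1000 strain lacking acrAB efflux and sulA so SOS filamentation is blocked; test concentration not given here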; details: E. coli DRC41 growth, higher = more signal, called active from +8 up or from −8 down
# [7] = probe aLefty2 binding to arrayed compounds – biochemical, biotinylated probe, 635/667 nm fluorescence, primary screen (AID 1094); details: small-molecule microarray, higher = more signal;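 also: score merges spot fluorescence near 667 nm with spot signal-to-noise ratio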
# [8] = system: Noggin (protein binding on small-molecule microarray); assay: small molecules binding Noggin protein – biochemical, 635/667 nm fluorescence, primary screen (AID 1095); details: 635 nm fluorescence, higher = more signal;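 also: score merges 667 nm feature fluorescence with signal to noise over triplicate slides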
# [9] = molecular target: Neurogenic locus notch homolog protein 3 (Homo sapiens) (UniProt Q9UM47); assay: small molecules binding NOTCH3 protein – biochemical, 635/667 nm fluorescence, primary screen (AID 1096); details: small-molecule microarray, 635 nm fluorescence, higher = more signal
# [10] = probe aEGFR binding to arrayed compounds – biochemical, biotinylated probe, 635/667 nm fluorescence, primary screen (AID 1097); details: small-molecule microarray, higher = more signal;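 also: probe is a biotinylated anti-EGFR antibody binding compounds printed on slides; score combines fluorescence near 667 nm and signal to noise of each spot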
# [11] = system: Plasmodium falciparum Sir2 (PF13_0152, Sir2A); assay: Plasmodium falciparum Sir2A binding compounds – biochemical, small-molecule microarray, 635 nm fluorescence, primary screen (AID 1098); details: fluorescence 635 nm, higher = more signal;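 also: score merges spot fluorescence intensity with its signal-to-noise ratio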
# [12] = probe aDKK1 binding to arrayed compounds – biochemical, biotinylated probe, 635/667 nm fluorescence, primary screen (AID 1099); details: small-molecule microarray, higher = more signal;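 also: score merges 667nm spot fluorescence with signal to noise across triplicate slides; reference of the scale not given here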
# [13] = probe aCHRDL2 binding to arrayed compounds – biochemical, biotinylated probe, 635/667 nm fluorescence, primary screen (AID 1100); details: small-molecule microarray, higher = more signal
# [14] = change in splice reporter luminescence, either direction, cell-based, HEK293, spliceosome inhibition project, primary screen (AID 1101); details: HEK293 splicing luciferase reporter, 24 h, higher = more signal, called active from +8 up or from −8 down;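 also: HEK293 cells carrying a splicing-competent luciferase reporter gene; test concentration not given here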
# [15] = molecular target: Fibroblast growth factor 10 (Homo sapiens) (UniProt O15520); assay: compounds binding fibroblast growth factor 10 – biochemical, small-molecule microarray, 635 nm fluorescence, primary screen (AID 1102); details: FGF10 binding, fluorescence 635 nm, higher = more signal
# [16] = system: glycogen synthase kinase-3 (GSK3A per assay name; protocol says GSK3B); assay: compounds binding glycogen synthase kinase-3 – biochemical, small-molecule microarray, 635 nm fluorescence, GSK3A, primary screen (AID 1103); details: fluorescence 635 nm, higher = more signal; also: the record names both GSK3A and GSK3B
# [17] = molecular target: Epidermal growth factor receptor (Homo sapiens) (UniProt P00533); assay: compounds binding epidermal growth factor receptor – biochemical, small-molecule microarray, 635 nm fluorescence, primary screen (AID 1104); details: EGFR binding, higher = more signal;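 also: score merges 667 nm emission intensity with spot signal to noise over triplicate slides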
# [18] = molecular target: Follistatin-related protein 3 (Homo sapiens) (UniProt O95633); assay: compounds binding follistatin-related protein 3 – biochemical, small-molecule microarray, 635 nm fluorescence, primary screen (AID 1105); details: FSTL3 binding, higher = more signal;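 also: score merges emission near 667 nm and signal to noise per printed spot across three slides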
# [19] = molecular target: Dickkopf-related protein 1 (Homo sapiens) (UniProt O94907); assay: small molecules binding DKK1 protein – biochemical, small-molecule microarray, 635 nm fluorescence scan, primary screen (AID 1106); details: higher = more signal;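 also: score merges emission near 667 nm with signal to noise over three replicate slides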
# [20] = system: Inhibin beta A chain (activin A); assay: small molecules binding activin A – biochemical, small-molecule microarray, 635 nm fluorescence scan, primary screen (AID 1107); details: INHBA, higher = more signal;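 also: mouse activin A protein probed at 4.33 µg/mL on printed slides; score merges bound-protein fluorescence near 667 nm with spot signal-to-noise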
# Chain of Fibroblast growth factor 10 (Homo sapiens) (O15520 whole entry, looked up): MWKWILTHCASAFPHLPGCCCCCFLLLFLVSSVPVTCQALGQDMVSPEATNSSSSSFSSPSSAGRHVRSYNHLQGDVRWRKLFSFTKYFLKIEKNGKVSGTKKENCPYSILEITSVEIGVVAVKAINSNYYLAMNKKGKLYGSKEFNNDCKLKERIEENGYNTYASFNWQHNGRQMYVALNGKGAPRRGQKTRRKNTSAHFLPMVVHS
# Chain of Neurogenic locus notch homolog protein 3 (Homo sapiens) (Q9UM47 whole entry, looked up): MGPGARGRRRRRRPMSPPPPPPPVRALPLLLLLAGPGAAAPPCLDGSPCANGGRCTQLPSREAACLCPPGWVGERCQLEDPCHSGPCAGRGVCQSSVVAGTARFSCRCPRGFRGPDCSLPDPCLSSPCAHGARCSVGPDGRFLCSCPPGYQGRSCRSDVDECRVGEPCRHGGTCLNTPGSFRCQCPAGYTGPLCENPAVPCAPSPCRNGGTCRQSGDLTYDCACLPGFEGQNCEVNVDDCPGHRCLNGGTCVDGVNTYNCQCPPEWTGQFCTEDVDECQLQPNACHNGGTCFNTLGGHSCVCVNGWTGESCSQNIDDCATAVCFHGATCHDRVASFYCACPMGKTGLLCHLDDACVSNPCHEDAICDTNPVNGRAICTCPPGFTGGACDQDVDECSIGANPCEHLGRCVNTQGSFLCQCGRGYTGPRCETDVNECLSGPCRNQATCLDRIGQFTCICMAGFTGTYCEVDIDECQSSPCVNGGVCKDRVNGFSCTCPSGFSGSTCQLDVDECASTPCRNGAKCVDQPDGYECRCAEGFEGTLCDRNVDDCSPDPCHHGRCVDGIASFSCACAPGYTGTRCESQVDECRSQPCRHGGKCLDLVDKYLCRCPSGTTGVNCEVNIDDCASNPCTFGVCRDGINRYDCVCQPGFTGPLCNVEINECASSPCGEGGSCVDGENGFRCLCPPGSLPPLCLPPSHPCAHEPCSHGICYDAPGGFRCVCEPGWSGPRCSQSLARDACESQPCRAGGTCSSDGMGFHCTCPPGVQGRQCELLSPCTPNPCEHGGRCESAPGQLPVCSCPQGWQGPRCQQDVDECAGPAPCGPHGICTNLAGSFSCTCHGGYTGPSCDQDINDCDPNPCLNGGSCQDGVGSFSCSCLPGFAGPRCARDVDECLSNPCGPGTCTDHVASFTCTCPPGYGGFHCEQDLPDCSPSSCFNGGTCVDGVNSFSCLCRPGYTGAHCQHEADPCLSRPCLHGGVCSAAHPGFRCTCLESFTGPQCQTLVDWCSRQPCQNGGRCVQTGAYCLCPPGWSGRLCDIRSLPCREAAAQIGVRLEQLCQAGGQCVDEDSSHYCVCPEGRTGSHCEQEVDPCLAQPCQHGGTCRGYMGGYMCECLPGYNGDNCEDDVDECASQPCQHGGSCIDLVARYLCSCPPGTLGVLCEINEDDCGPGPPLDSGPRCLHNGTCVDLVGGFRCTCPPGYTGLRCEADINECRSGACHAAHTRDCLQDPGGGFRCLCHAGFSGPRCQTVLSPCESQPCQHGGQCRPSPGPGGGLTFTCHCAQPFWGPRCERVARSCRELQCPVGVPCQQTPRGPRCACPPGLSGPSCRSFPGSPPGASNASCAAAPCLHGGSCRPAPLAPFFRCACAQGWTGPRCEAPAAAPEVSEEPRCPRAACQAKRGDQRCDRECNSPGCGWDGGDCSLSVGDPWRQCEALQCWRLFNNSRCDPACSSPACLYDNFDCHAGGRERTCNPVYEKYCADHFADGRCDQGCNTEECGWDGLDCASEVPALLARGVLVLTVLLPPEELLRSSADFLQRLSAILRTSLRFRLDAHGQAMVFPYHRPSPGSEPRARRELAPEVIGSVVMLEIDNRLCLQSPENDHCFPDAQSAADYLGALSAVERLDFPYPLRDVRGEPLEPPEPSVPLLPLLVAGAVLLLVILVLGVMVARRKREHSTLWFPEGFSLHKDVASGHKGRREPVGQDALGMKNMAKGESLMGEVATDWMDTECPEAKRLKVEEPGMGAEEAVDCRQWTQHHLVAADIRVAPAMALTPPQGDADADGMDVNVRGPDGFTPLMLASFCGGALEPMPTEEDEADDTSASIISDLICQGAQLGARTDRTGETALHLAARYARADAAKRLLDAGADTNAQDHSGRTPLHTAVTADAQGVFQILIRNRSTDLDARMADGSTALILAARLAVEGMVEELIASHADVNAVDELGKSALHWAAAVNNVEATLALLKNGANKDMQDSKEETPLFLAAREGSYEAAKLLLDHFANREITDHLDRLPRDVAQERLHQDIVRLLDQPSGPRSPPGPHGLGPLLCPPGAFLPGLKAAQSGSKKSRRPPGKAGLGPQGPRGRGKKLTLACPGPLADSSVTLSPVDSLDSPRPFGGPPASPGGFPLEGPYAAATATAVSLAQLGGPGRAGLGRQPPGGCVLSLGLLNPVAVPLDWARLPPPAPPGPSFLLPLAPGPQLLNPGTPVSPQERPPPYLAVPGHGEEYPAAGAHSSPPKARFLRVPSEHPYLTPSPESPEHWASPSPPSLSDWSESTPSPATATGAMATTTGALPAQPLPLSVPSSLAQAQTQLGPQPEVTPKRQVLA
# Chain of Dickkopf-related protein 1 (Homo sapiens) (O94907 whole entry, looked up): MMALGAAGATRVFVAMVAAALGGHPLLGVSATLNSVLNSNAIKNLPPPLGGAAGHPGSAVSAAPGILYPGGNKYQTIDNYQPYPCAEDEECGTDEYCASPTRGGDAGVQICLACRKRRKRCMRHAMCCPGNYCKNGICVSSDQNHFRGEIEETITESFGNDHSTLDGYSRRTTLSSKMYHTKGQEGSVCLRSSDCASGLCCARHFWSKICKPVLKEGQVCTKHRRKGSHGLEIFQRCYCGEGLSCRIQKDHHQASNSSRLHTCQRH
# Chain of Epidermal growth factor receptor (Homo sapiens) (P00533 whole entry, looked up): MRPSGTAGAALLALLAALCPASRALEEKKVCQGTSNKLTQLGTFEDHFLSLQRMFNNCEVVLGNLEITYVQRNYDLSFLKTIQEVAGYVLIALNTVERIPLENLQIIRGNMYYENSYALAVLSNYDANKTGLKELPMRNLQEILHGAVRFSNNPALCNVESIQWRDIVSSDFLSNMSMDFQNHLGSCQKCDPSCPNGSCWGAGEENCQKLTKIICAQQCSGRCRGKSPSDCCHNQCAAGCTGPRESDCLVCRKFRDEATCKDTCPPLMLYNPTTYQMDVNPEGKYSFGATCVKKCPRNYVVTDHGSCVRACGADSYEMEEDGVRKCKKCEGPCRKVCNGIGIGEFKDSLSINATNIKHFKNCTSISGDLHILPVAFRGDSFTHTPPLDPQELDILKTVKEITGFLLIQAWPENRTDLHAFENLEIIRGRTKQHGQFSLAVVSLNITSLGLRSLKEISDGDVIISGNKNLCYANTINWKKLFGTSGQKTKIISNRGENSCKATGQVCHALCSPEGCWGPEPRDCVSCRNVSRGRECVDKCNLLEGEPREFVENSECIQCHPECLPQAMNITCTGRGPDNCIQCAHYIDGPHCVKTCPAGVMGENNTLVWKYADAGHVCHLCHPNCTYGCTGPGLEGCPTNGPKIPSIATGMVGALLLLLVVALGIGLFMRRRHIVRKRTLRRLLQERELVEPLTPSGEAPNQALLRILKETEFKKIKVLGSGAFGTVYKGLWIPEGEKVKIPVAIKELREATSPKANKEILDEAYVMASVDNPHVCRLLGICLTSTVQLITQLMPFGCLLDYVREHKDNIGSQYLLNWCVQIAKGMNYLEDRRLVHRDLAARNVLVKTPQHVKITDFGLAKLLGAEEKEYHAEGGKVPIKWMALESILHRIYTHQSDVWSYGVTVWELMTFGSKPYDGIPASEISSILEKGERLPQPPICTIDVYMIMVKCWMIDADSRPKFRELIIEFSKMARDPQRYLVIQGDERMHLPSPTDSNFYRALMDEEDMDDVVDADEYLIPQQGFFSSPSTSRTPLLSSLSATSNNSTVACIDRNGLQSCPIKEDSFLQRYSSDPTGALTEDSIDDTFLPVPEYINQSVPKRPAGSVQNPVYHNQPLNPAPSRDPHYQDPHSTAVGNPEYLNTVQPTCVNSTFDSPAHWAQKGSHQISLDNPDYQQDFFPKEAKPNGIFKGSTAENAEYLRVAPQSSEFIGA
# Chain of Follistatin-related protein 3 (Homo sapiens) (O95633 whole entry, looked up): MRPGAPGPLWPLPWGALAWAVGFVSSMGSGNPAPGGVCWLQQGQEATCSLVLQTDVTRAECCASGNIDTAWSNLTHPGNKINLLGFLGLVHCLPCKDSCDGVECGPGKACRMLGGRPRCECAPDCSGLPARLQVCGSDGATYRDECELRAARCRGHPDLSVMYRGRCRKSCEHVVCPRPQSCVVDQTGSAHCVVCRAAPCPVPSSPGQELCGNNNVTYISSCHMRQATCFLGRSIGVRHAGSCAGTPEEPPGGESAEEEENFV
# Chain of Torsin-1A-interacting protein 2 (Homo sapiens) (Q8NFQ8 whole entry, looked up): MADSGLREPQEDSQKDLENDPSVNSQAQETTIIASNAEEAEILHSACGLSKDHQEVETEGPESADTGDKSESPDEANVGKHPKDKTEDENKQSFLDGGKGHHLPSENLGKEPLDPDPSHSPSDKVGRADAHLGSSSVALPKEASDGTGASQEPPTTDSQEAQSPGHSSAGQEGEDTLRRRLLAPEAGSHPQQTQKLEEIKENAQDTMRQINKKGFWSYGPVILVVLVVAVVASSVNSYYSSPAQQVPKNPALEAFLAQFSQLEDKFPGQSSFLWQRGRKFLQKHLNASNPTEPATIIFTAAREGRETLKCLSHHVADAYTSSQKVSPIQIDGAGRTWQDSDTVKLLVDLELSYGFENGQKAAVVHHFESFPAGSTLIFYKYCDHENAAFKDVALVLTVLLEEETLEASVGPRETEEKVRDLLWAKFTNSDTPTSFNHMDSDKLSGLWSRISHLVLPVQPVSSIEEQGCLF
Compound,composite z-score [1],z-score [2],z-score [3],z-score [4],composite z-score [5],z-score [6],composite z-score [7],composite z-score [8],composite z-score [9],composite z-score [10],composite z-score [11],composite z-score [12],composite z-score [13],z-score [14],composite z-score [15],composite z-score [16],composite z-score [17],composite z-score [18],composite z-score [19],composite z-score [20]
COC(=O)C1=C2N(Cc3ccccc3)C(C)=C(C(=O)OC)[C@@H](c3ccccc3)N2C(=O)[C@](O)(C(=O)OC)C1,0.691 and 0.144,-0.149 (inactive) and -0.0628 (inactive),-0.925 (inactive) and -0.134 (inactive),-1.34 (inactive) and -0.299 (inactive),1.8 and -0.466,0.788 (inactive) and -0.0132 (inactive),-0.142 and -0.235,1.14 and 0.796,0.81 and 0.263,-0.142 and -0.133,0.271 and 0.0802,-0.17 and -0.241,-0.684 and -0.512,-0.229 (inactive) and 0.213 (inactive),0.622 and 0.395,0.943 and 0.479,0.273 and 0.585,0.963 and 0.359,0.916 and 0.574,-0.146 and 0.22
COC(=O)C1=C(C)N(Cc2ccccc2)C2=C(C(C)=O)C[C@@](O)(C(=O)OC)C(=O)N2[C@@H]1c1ccccc1,1.55 and -0.0318,-0.762 (inactive) and -2.05 (inactive),-0.987 (inactive) and -1.63 (inactive),-1.32 (inactive) and -0.654 (inactive),1.68 and 0.258,0.528 (inactive) and 0.524 (inactive),-0.195 and -0.331,0.364 and 0.0733,0.729 and -0.153,0.0069 and -0.158,1.58 and 0.326,-0.301 and -0.205,-0.764 and -0.229,-0.805 (inactive) and -0.873 (inactive),0.988 and 0.0571,0.74 and -0.0162,0.381 and 0.348,0.869 and 0.521,0.801 and 0.478,0.522 and 1.28
CON(C)C(=O)c1nnc2c3ccccc3n(S(=O)(=O)c3ccc(C)cc3)c2n1,-0.0043 and 1.58,-0.461 (inactive) and 0.111 (inactive),-0.823 (inactive) and -1.05 (inactive),0.171 (inactive) and -0.671 (inactive),1.2 and 1.93,0.155 (inactive) and 0.517 (inactive),-0.0944 and -0.229,0.423 and 0.772,0.233 and 1.04,-0.0238 and -0.171,0.478 and 0.658,-0.0748 and 0.249,-0.487 and -0.75,0.317 (inactive) and 0.807 (inactive),0.638 and 0.746,0.67 and 1.25,0.484 and 0.58,0.476 and 1.02,0.614 and 0.551,0.454 and 0.688
C[N+](C)(C)CCCCCCNC(=O)[C@H]1C[C@H]2C(=O)N[C@@H](CCCC[N+](C)(C)C)C(=O)N2[C@H]1c1cccc(OCCO)c1,1.46 and 0.0165,-2.56 (inactive) and 0.455 (inactive),-1.18 (inactive) and -0.331 (inactive),0.162 (inactive) and 1.01 (inactive),2.99 and 0.566,0.598 (inactive) and -0.404 (inactive),-0.0589 and 0.582,1.94 and 0.904,1.01 and -0.0712,-0.0703 and 0.127,1.73 and 1.42,-0.0501 and 1.08,-0.148 and 0.62,-0.159 (inactive) and 0.257 (inactive),1.2 and 0.913,0.898 and 0.613,0.111 and 0.558,1.44 and 0.262,1.34 and 1.55,0.589 and 1.36
O=C(NN=C1C[C@@H](O)[C@@H](O)[C@@H]2[C@@H]3C(=O)N(Cc4ccc5c(c4)OCO5)C(=O)[C@@H]3CC[C@H]12)OCc1ccccc1,1.15,0.48 (inactive),-0.157 (inactive),0.191 (inactive),-0.815,1.01 (inactive),-0.0047,0.707,-0.0259,-0.0828,-0.345,0.118,0.298,0.0692 (inactive),-0.464,-1.2,-0.0036,-0.904,-1.57,-2.22
C=CCN(Cc1ccccc1)C(=O)C1N(C(C)(C)CO)C(=O)C2C(C(=O)O)C3C=CC21O3 (stereo not given),-1.67 and -1.32,-0.421 (inactive) and -0.475 (inactive),-0.369 (inactive) and -0.243 (inactive),-0.13 (inactive) and -0.429 (inactive),-0.696 and -1.91,-0.333 (inactive) and 1.73 (inactive),-0.0563 and -0.136,-2.68 and -1.76,-1.46 and -1.43,-0.25 and -0.242,0.107 and 0.29,-0.135 and -0.486,0.708 and 0.849,0.0525 (inactive) and 0.382 (inactive),-1.46 and -2,-0.767 and -1.51,-2.64 and -1.86,-1.45 and -1.73,-2.3 and -1.58,-4.6 and -2.88
CCCC[C@@H]1CN2[C@@H](CC[C@@H](C)[C@@H]2c2ccc(Br)cc2)C(=O)O1,1.38 and 0.811,0.301 (inactive) and 0.0912 (inactive),-17.2 (active) and -6.6 (inactive),-0.278 (inactive) and 0.42 (inactive),1.93 and 1.44,0.133 (inactive) and 0.153 (inactive),-0.0446 and -0.239,0.0666 and -0.156,0.287 and 0.683,-0.141 and 0.0021,0.469 and 0.883,-0.13 and -0.277,-0.455 and -0.254,0.33 (inactive) and 0.758 (inactive),0.979 and 0.906,0.521 and 0.0677,0.183 and -0.121,0.516 and 0.351,0.272 and 0.136,0.488 and -0.0019
COC(=O)C1=C(C)N(Cc2ccccc2)C2=C3C(=O)CCC[C@@H]3[C@@](O)(C(=O)OC)C(=O)N2[C@@H]1c1ccccc1,0.749 and -0.121,0.494 (inactive) and -0.978 (inactive),-1.66 (inactive) and -4.18 (inactive),-2.01 (inactive) and -2.52 (inactive),0.0102 and 0.0556,0.821 (inactive) and 0.754 (inactive),0.182 and -0.0863,0.637 and 0.433,0.602 and -0.239,-0.177 and 0.108,0.464 and -0.773,0.0021 and -0.0015,-0.334 and -0.299,0.732 (inactive) and -1.28 (inactive),0.887 and 0.389,0.379 and 0.224,0.459 and 0.433,0.843 and 0.284,0.641 and 0.516,0.177 and 0.506
